{"source": "PubChem BioAssay (Tox21)", "key": {"[1]": {"experiment": "qHTS assay to identify small molecule agonists of the RXR signaling pathway - cell viability counter screen (AID 1159529);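 note: HEK 293T cells carrying an RXR-alpha UAS beta-lactamase reporter; series mostly up to about 77 µM; nearly all actives have a fitted effect of over 50% in size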", "in_short": "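Viability read-out for the RXR-alpha agonist qHTS: luminescent CellTiter-Glo signal after 30 min at RT. HEK 293T bla reporter cells, 2% charcoal-stripped FBS, 16 hr compound incubation; tetraoctyl ammonium bromide as cytotoxic control.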"}, "[2]": {"experiment": "qHTS assay to identify small molecule antagonists of the retinoid acid receptor (RAR) signaling pathway - cell viability counter screen (AID 1159551); note: nearly all actives have a fitted effect of over 35% in size", "in_short": "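Cytotoxicity counter screen in C3RL4 cells: 6 h compound exposure with 1 uM retinol (final), viability from cellular ATP by luminescence.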"}, "[3]": {"experiment": "qHTS assay to identify small molecule antagonists of the retinoic acid receptor (RAR) signaling pathway (AID 1159552; note: nearly all actives have a fitted effect of over 50% in size)", "in_short": "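Using a RARE-driven luciferase construct in C3RL4 cells, retinol at 1 uM final provided the agonist stimulus while compounds were co-applied. After 6 hours at 37 C, luminescence was recorded to flag inhibitors of retinol signaling.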"}, "[4]": {"experiment": "qHTS assay to identify small molecule antagonists of the estrogen related receptor (ERR) signaling pathway from Tox21 library - cell viability counter screen (AID 1224834); note: nearly all actives have a fitted effect of over 30% in size", "in_short": "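Cytotoxicity of test substances is gauged in the same ERR cells used for the antagonist screen, after 17.5 h of compound treatment at 37 C, by CellTiter-Fluor fluorescence measured after 30 min.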"}, "[5]": {"target": "Luciferin 4-monooxygenase (Photinus pyralis) (UniProt P08659)", "sequence (P08659 whole entry, looked up)": "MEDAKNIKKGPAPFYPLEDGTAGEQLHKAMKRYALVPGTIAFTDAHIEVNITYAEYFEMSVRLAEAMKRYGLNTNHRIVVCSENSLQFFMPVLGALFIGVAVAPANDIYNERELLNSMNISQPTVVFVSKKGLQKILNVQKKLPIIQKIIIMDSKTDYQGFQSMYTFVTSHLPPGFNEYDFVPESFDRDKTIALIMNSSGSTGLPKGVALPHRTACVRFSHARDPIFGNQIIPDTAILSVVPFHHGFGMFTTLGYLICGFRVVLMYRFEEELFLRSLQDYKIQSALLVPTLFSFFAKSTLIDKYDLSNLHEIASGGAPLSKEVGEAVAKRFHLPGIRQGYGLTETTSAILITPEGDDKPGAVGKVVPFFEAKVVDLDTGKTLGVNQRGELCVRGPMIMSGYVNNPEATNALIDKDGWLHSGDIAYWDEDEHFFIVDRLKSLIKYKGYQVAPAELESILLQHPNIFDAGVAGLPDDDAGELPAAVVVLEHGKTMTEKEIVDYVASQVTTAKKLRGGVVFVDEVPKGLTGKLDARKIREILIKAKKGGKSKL", "experiment": "qHTS assay to identify small molecule inhibitors of firefly luciferase (AID 1224835); note: nearly all actives have a fitted effect of over 25% in size; note: potency is the fitted concentration of half-maximal effect", "in_short": "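Quantitative HTS format; KM concentrations of both substrates. Purified P. pyralis FLuc activity quantified from luminescence images.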"}, "[6]": {"experiment": "qHTS assay to identify small molecule agonists of the constitutive androstane receptor (CAR) signaling pathway - cell viability counter screen (AID 1224836); note: series mostly up to about 92 µM; nearly all actives have a fitted effect of over 45% in size", "in_short": "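Multiplexed viability check: HepG2-CYP2B6-hCAR cells, 15-point compound dosing, 0.75 uM PK11195 final, 23 h at 37 C, CellTiter-Fluor fluorescence.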"}, "[7]": {"experiment": "qHTS assay to identify small molecule antagonists of the constitutive androstane receptor (CAR) signaling pathway - cell viability counter screen (AID 1224837); note: series mostly up to about 92 µM; nearly all actives have a fitted effect of over 45% in size", "in_short": "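Multiplexed cytotoxicity read-out for the CAR antagonist screen: double-stable HepG2-CYP2B6-hCAR cells co-treated with 50 nM CITCO (final) and compound over 15 concentrations, incubated 23 hr, then assessed by CellTiter-Fluor fluorescence.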"}, "[8]": {"target": "Nuclear receptor subfamily 1 group I member 3 (Homo sapiens) (UniProt Q14994)", "sequence (Q14994 whole entry, looked up)": "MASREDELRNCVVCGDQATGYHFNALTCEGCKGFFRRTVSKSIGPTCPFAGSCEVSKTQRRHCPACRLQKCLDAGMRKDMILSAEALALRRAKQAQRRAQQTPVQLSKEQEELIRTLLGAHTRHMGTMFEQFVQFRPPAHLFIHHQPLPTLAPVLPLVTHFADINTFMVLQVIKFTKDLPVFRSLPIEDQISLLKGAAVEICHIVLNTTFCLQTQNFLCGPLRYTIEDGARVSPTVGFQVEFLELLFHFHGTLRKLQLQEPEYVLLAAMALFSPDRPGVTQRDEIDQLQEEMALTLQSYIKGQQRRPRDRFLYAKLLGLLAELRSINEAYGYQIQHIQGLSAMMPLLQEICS", "experiment": "qHTS assay to identify small molecule antagonists of the constitutive androstane receptor (CAR) signaling pathway (AID 1224838); note: nearly all actives have a fitted effect of over 40% in size", "in_short": "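Compounds were titrated across 15 concentrations onto HepG2 cells double-stably expressing hCAR and a CYP2B6-2.2kb reporter, together with 50 nM CITCO (final). After 24 h at 37 C, luciferase activity was measured by luminescence.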"}, "[9]": {"experiment": "qHTS assay to identify small molecule agonists of the retinoic acid receptor (RAR) signaling pathway (AID 1159553)", "in_short": "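Agonist activity was scored in C3RL4 cells bearing a retinoic acid response element luciferase construct. Cells were treated with compounds for 6 hr at 37 C, and luciferase signal was measured as luminescence.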"}, "[10]": {"target": "Nuclear receptor subfamily 1 group I member 3 (Homo sapiens) (UniProt Q14994)", "experiment": "qHTS assay to identify small molecule agonists of the constitutive androstane receptor (CAR) signaling pathway (AID 1224839); note: series mostly up to about 92 µM; nearly all actives have a fitted effect of over 15% in size", "in_short": "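Using human hepatoma HepG2 cells engineered with hCAR and a CYP2B6-2.2kb reporter, 15-concentration compound series were incubated 24 h alongside PK11195 at 0.75 uM final, with luminescence quantified afterwards.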"}}, "note": "Results filed as inconclusive are left out. Where a call stands in place of a potency, no number is given. Activity calls are given as the source filed them. Calls come from the whole dose curve; as a rule, active = well fitted curve in the direction sought with a large enough effect in the repeat runs; inconclusive = weak or mixed curves; inactive = no such curve, though single readings can be large; an effect the other way counts as inactive or inconclusive.", "data": [{"smiles": "CCO/C=C1\\N=C(c2ccccc2)OC1=O", "values": [{"measurement": "Potency", "setting": "[1]", "result": "inactive"}, {"measurement": "outcome", "setting": "[2]", "result": "inactive"}, {"measurement": "outcome", "setting": "[3]", "result": "inactive"}, {"measurement": "outcome", "setting": "[4]", "result": "inactive"}, {"measurement": "Potency", "setting": "[5]", "result": "inactive"}, {"measurement": "outcome", "setting": "[6]", "result": "inactive"}, {"measurement": "outcome", "setting": "[7]", "result": "inactive"}, {"measurement": "outcome", "setting": "[8]", "result": "inactive"}]}, {"smiles": "CC(C)CC(O)Cc1ccccc1", "note": "(centres undefined)", "values": [{"measurement": "Potency", "setting": "[1]", "result": "inactive"}, {"measurement": "outcome", "setting": "[2]", "result": "inactive"}, {"measurement": "outcome", "setting": "[3]", "result": "inactive"}, {"measurement": "Potency", "setting": "[9]", "result": "inactive"}, {"measurement": "Potency", "setting": "[5]", "result": "inactive"}, {"measurement": "outcome", "setting": "[6]", "result": "inactive"}, {"measurement": "outcome", "setting": "[7]", "result": "inactive"}, {"measurement": "outcome", "setting": "[8]", "result": "inactive"}, {"measurement": "Potency", "setting": "[10]", "result": "inactive"}]}, {"smiles": "CC[C@@]1(c2ccccc2)NC(=O)N(C)C1=O", "values": [{"measurement": "Potency", "setting": "[1]", "result": "inactive"}, {"measurement": "outcome", "setting": "[2]", "result": "inactive"}, {"measurement": "outcome", "setting": "[3]", "result": "inactive"}, {"measurement": "outcome", "setting": "[4]", "result": "inactive"}, {"measurement": "Potency", "setting": "[5]", "result": "inactive"}, {"measurement": "outcome", "setting": "[6]", "result": "inactive"}, {"measurement": "outcome", "setting": "[7]", "result": "inactive"}]}, {"smiles": "CO/N=C(\\C(=O)O)c1csc(NC(=O)CCl)n1", "values": [{"measurement": "Potency", "setting": "[1]", "result": "inactive"}, {"measurement": "outcome", "setting": "[2]", "result": "inactive"}, {"measurement": "outcome", "setting": "[3]", "result": "inactive"}, {"measurement": "Potency", "setting": "[9]", "result": "inactive"}, {"measurement": "Potency", "setting": "[5]", "result": "inactive"}, {"measurement": "outcome", "setting": "[6]", "result": "inactive"}, {"measurement": "outcome", "setting": "[7]", "result": "inactive"}, {"measurement": "outcome", "setting": "[8]", "result": "inactive"}, {"measurement": "Potency", "setting": "[10]", "result": "inactive"}]}, {"smiles": "CC(=O)Nc1ccc(S(=O)(=O)Nc2cc(C)on2)cc1", "values": [{"measurement": "Potency", "setting": "[1]", "result": "inactive"}, {"measurement": "outcome", "setting": "[2]", "result": "inactive"}, {"measurement": "outcome", "setting": "[3]", "result": "inactive"}, {"measurement": "outcome", "setting": "[4]", "result": "inactive"}, {"measurement": "Potency", "setting": "[5]", "result": "inactive"}, {"measurement": "outcome", "setting": "[6]", "result": "inactive"}, {"measurement": "outcome", "setting": "[7]", "result": "inactive"}]}, {"smiles": "CC(=O)SCC(CC(=O)c1ccc(C)cc1)C(=O)O", "note": "(centres undefined)", "values": [{"measurement": "Potency", "setting": "[1]", "result": "inactive"}, {"measurement": "outcome", "setting": "[2]", "result": "inactive"}, {"measurement": "outcome", "setting": "[3]", "result": "inactive"}, {"measurement": "Potency", "setting": "[9]", "result": "inactive"}, {"measurement": "Potency", "setting": "[5]", "result": "27.5 µM (active)"}, {"measurement": "outcome", "setting": "[6]", "result": "inactive"}, {"measurement": "outcome", "setting": "[7]", "result": "inactive"}]}, {"smiles": "C=CC(=O)CC", "values": [{"measurement": "Potency", "setting": "[1]", "result": "inactive"}, {"measurement": "outcome", "setting": "[2]", "result": "inactive"}, {"measurement": "outcome", "setting": "[3]", "result": "inactive"}, {"measurement": "outcome", "setting": "[4]", "result": "inactive"}, {"measurement": "Potency", "setting": "[5]", "result": "inactive"}, {"measurement": "outcome", "setting": "[7]", "result": "inactive"}]}, {"smiles": "CCOC(=O)CC(C(C)=O)C(C)=O", "values": [{"measurement": "Potency", "setting": "[1]", "result": "inactive"}, {"measurement": "outcome", "setting": "[2]", "result": "inactive"}, {"measurement": "outcome", "setting": "[4]", "result": "inactive"}, {"measurement": "Potency", "setting": "[5]", "result": "inactive"}, {"measurement": "outcome", "setting": "[6]", "result": "inactive"}, {"measurement": "outcome", "setting": "[7]", "result": "inactive"}, {"measurement": "outcome", "setting": "[8]", "result": "inactive"}, {"measurement": "Potency", "setting": "[10]", "result": "inactive"}]}, {"smiles": "CCCCC(CC)COC(=O)CC#N", "note": "(centres undefined)", "values": [{"measurement": "Potency", "setting": "[1]", "result": "inactive"}, {"measurement": "outcome", "setting": "[2]", "result": "inactive"}, {"measurement": "outcome", "setting": "[3]", "result": "inactive"}, {"measurement": "Potency", "setting": "[5]", "result": "inactive"}, {"measurement": "outcome", "setting": "[6]", "result": "inactive"}, {"measurement": "outcome", "setting": "[7]", "result": "inactive"}]}, {"smiles": "CCCCCCCCCCCCCCCC/C=C/C1CC(=O)OC1=O", "note": "(centres undefined)", "values": [{"measurement": "Potency", "setting": "[1]", "result": "inactive"}, {"measurement": "outcome", "setting": "[2]", "result": "inactive"}, {"measurement": "outcome", "setting": "[4]", "result": "inactive"}, {"measurement": "Potency", "setting": "[5]", "result": "inactive"}, {"measurement": "outcome", "setting": "[6]", "result": "inactive"}, {"measurement": "outcome", "setting": "[7]", "result": "inactive"}]}, {"smiles": "Clc1ccc2c(c1)Nc1ccccc1S2", "values": [{"measurement": "Potency", "setting": "[1]", "result": "inactive"}, {"measurement": "outcome", "setting": "[2]", "result": "inactive"}, {"measurement": "Potency", "setting": "[9]", "result": "inactive"}, {"measurement": "outcome", "setting": "[4]", "result": "inactive"}, {"measurement": "Potency", "setting": "[5]", "result": "inactive"}, {"measurement": "outcome", "setting": "[7]", "result": "inactive"}, {"measurement": "outcome", "setting": "[8]", "result": "inactive"}]}, {"smiles": "CC(C)(C)NCC(O)COc1cccc2c1CCC(=O)N2", "note": "(centres undefined)", "values": [{"measurement": "Potency", "setting": "[1]", "result": "inactive"}, {"measurement": "outcome", "setting": "[2]", "result": "inactive"}, {"measurement": "outcome", "setting": "[3]", "result": "inactive"}, {"measurement": "outcome", "setting": "[4]", "result": "inactive"}, {"measurement": "Potency", "setting": "[5]", "result": "inactive"}, {"measurement": "outcome", "setting": "[6]", "result": "inactive"}, {"measurement": "outcome", "setting": "[7]", "result": "inactive"}, {"measurement": "outcome", "setting": "[8]", "result": "inactive"}, {"measurement": "Potency", "setting": "[10]", "result": "inactive"}]}]}
